# Only some compounds are listed: those with a hit (about 1.6% of all), similar ones and a draw of the others.
# gsp antag: qHTS for Antagonists of gsp, the Etiologic Mutation Responsible for Fibrous Dysplasia/McCune-Albright Syndrome: qHTS; gsp-mutant cells, cAMP HTRF, 30 min; Potency, µM (doses to about 76.9 µM), inactives show at the highest dose activity change, negative = inhibition, most hits filed as inhibitors; actives 0.4% (n = 340,000); calls by dose curve; cell line not stated here;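 further: intracellular cAMP measured with PDE inhibitor Ro 20-1724 present during compound exposure; on the % scale 0 is the no-effect control and ±100 the full control effect; nearly all actives have a fitted effect of over 65% in size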
#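 Cells in G418 medium, seeded 16-24 h, 37C; buffer exchange to DPBS + 1 mM CaCl2, 0.5 mM MgCl2, 0.05% BSA; cpds in DMSO + […] (300 uM stock), 30 min 37C; HTRF cAMP detection.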
# Mito fusion yeast: qHTS Assay for Small Molecule Inhibitors of Mitochondrial Division or Activators of Mitochondrial Fusion. actives 0.23% (n = 320,000). Potency, µM (series often up to 46.1 µM), for inactives: top-dose growth rescue (activation), usual class: activators. S. cerevisiae fusion-defective mutant growth rescue, CellTiterGlo 48 h. AID 485298, 2010; further: % of control where 0% means no effect; nearly all actives have a fitted effect of over 45% in size
#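 Luminescent cell viability in 1536-well qHTS format served as the measure of rescued growth in ts fusion-mutant S. cerevisiae cultured on non-fermentable YPEG for 48 hours at 37C.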
# FUS yeast rescue: qHTS for Suppressors of FUS Proteinopathy: Primary screen using FUS-linked yeast assay | S. cerevisiae FUS-expressing, growth rescue, OD600, 24 h | Potency, µM (titrated, usually from 76.6 µM), usual class: activators | actives 0.24% (n = 390,000);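 further: plate controls were DMSO vehicle for no effect and reference control for full effect; nearly all actives have a fitted effect of over 55% in size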
#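 Galactose (2%) drives FUS expression in yeast precultured in raffinose; seeding density OD 0.005. Test compounds incubated 24hr at 30C and 99% humidity before absorbance at 600 nm was measured.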
# gsp ag: qHTS for Agonist of gsp, the Etiologic Mutation Responsible for Fibrous Dysplasia/McCune-Albright Syndrome: qHTS. gsp mutant cells, cAMP HTRF, 30 min. Potency, µM (highest dose often 76.9 µM), without a hit: top-dose activation (cAMP increase), actives largely listed as activators. actives 0.13% (n = 340,000); active means well fitted activation curve with a large enough effect; inconclusive means small, poorly fitted or top-dose-only effect, or another doubt; inactive means no such curve, though single readings can be large or run the other way; cell line not stated here;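 further: phosphodiesterase inhibitor Ro 20-1724 added with compounds to block cAMP breakdown; nearly all actives have a fitted effect of over 60% in size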
#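 Cells stably selected in G418 were plated at 2000/well, grown 16-24 hr, then given compounds in DMSO with the PDE inhibitor […] (300 uM solution added) for 30 min at 37C; cAMP was read by HTRF.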
# 12-LOX inh: Primary qHTS assay for inhibitors of human arachidonate 12S-lipoxygenase (ALOX12): Round 2. actives 1.1% (n = 580,000). AID 1671190, 2021. Potency, µM (series often up to 108 µM), for inactives: at the top dose activity change, negative = inhibition, usual class: inhibitors. Polyunsaturated fatty acid lipoxygenase ALOX12 (Homo sapiens), P18054. purified 12hLO, xylenol orange hydroperoxide absorbance; further: on the % scale 0 is the no-effect control and ±100 the full control effect
# Target sequence (P18054 whole entry, looked up): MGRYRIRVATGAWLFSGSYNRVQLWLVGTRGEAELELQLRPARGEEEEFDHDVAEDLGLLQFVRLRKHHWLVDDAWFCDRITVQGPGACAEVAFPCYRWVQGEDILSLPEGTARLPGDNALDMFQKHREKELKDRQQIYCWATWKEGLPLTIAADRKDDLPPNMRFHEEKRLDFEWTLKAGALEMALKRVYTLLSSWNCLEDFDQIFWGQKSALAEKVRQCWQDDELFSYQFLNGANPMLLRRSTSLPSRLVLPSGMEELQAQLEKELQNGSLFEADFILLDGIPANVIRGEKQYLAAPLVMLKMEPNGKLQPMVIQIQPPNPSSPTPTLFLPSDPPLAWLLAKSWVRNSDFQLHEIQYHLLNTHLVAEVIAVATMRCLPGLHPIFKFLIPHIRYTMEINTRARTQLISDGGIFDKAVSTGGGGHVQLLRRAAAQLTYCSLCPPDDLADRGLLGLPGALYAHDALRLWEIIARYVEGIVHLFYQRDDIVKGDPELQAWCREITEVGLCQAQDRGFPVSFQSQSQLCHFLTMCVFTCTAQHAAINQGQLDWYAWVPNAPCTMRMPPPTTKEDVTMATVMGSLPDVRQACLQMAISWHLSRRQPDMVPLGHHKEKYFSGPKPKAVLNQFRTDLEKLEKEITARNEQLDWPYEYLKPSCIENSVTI
#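 Purified human 12hLO at 150 nM in 25 mM Hepes, 0.01% Triton X-100, pH 7.0, preincubated 15 min at room temperature with compound. Reaction started with 40 uM arachidonic acid, 30 min at room temperature. Hydroperoxide measured by Fe-xylenol orange, 573/405 nm absorbance ratio.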
# * marks the source's active call; other numbers are inactive results; i = inactive; ? = inconclusive; / = no result shown; [ ] = another dose, or the depositor's remark. Unless noted, the call rests on the fitted dose curve; in most records, active means well fitted curve in the direction sought with a large enough effect; inconclusive means small, poorly fitted or top-dose-only effect, or another doubt; inactive means no such curve, though single readings can be large; an effect the other way counts as inactive or inconclusive. Potency means the concentration at half of the fitted maximal effect.
SMILES,gsp antag,Mito fusion yeast,FUS yeast rescue,gsp ag,12-LOX inh
Cc1ccccc1C(=O)OCC(=O)Nc1cccc(S(=O)(=O)N2CCCCC2)c1,/,/,?,-2%,1%
CCOC(=O)c1c(C)[nH]c(C(=O)COC(=O)CNS(=O)(=O)c2ccc(C)cc2)c1C,32µM*,-4%,/,-17%,371%
CC(=O)Nc1nc(CC(C)C)cc(-c2ccco2)c1C#N,0%,2%,i,?,13µM*
c1ccc(-c2nc(NCc3ccco3)c3oc4ccccc4c3n2)cc1,-10%,-3%,i,-11%,7.1µM*
CCc1nn2c(=O)cc(CN(CC)C3CCCCC3)nc2s1,/,/,/,/,0%
Cc1ccn2c(NC3CCCC3)c(-c3cccs3)nc2c1,-25%,3%,i,13%[15.4 µM],32µM*
CC(C)(C)c1ccc(-c2cc(C[C@H]3CNCC[C@H]3CC(=O)NCc3cccs3)no2)cc1,/,/,/,/,40µM*
Cc1ccc2c(Cl)c(Cc3ccccc3)c(=S)[nH]c2n1,0%,/,i,-19%,32µM*
O=C(Cc1ccc(F)cc1)NCc1ccnc(OCc2ccccc2)c1,/,/,/,/,-2%
NNc1c(F)c(F)c(Br)c(F)c1F,/,/,/,/,13µM*
O=C(C1CCC(CNS(=O)(=O)c2cccc3nsnc23)CC1)N1CC=C(c2ccccc2)CC1 (configuration not stated),35µM*,4%,i,-14%,3%[57.4 µM]
CCc1ccc(N2CC(c3nc4ccccc4n3CCN3CCOCC3)CC2=O)cc1 (configuration not stated),/,/,/,/,14%
O=C(c1ccc2c(c1)N(Cc1ccc(Cl)cc1)C(=O)c1ccccc1S2(=O)=O)N1CCCC1,/,/,32µM*,/,0%
COc1ccc(S(=O)(=O)/N=C2/NC(=O)/C(=C\c3ccco3)S2)cc1,-17%,9%,i,24%,40µM*
CCCc1cc(C(=O)NC(C)CC)sc1C (configuration not stated),/,/,/,/,-21%
Cc1ccc(Cl)cc1NC(=O)Cn1c(=O)c(CNc2ccccc2)cc2cc3c(cc21)OCCO3,/,/,28µM*,/,169%
O=C(O)c1cccc(-n2cccc2/C=C2/NC(=O)N(c3ccc(Cl)cc3)C2=O)c1,-12%,-2%,i,-15%[15.4 µM],7.9µM*
CC(C)CC(=O)NC1(C(F)(F)F)C(=O)Nc2c1c(=O)[nH]c(=O)n2-c1ccccc1 (configuration not stated),/,/,i,/,32µM*
COc1cc(C=NNc2ccc(S(=O)(=O)Nc3ccccc3C(=O)O)cc2[N+](=O)[O-])ccc1O,-10%,/,i,-38%,?
CN1C(=O)C(Cc2nc3ccccc3c(=O)n2C)c2cc(Br)ccc21 (configuration not stated),/,/,/,/,-2%
Cc1ccc(Cl)cc1N1CCN(C(=O)Cn2ccc3ccccc3c2=O)CC1,25µM*,7%,?,-6%,-3%
Cc1csc(=O)n1CCC(=O)OCC(=O)c1c(N)n(C)c(=O)n(C)c1=O,2%,1%,i,25µM*,1%
Brc1ccc(-c2csc3ncnc(-n4nnc5ccccc54)c23)cc1,-12%,13µM*,/,4%,0%
Cc1onc(-c2c(F)cccc2Cl)c1C(=O)OCC(=O)C(C)(C)C,/,/,/,/,-6%
COc1ccc(N2CCN(C(=O)CSc3nnc4n3C(C)(C)Cc3ccccc3-4)CC2)cc1,?,-1%,i,-3%,-14%
SMILES,gsp antag,Mito fusion yeast,FUS yeast rescue,gsp ag,12-LOX inh
Cc1ccc(-c2nnc(N3CCCCC3)c3ccccc23)cc1,35µM*,20%,i,-33%,?
O=C(c1cc(-c2ccc(F)cc2)nc2ccccc12)N1CCC(Cc2nncn2CC2CC2)CC1,/,/,/,/,4%
CC[C@@H](C(=O)[C@H](C)[C@@H](O)[C@H](C)CCc1ccc(C)c(O)c1C(=O)O)C1O[C@@](CC)(C2CC[C@](O)(CC)[C@H](C)O2)C[C@@H]1C (some centres not stated),/,/,/,/,15%
CSc1ccccc1C(=O)Nc1ncn[nH]1,0%,2%,i,3%,11µM*
CC(C)=CCc1cc(-c2oc3cc(O)cc(O)c3c(=O)c2O)ccc1O,2%,/,i,/,35µM*
CCOc1cc(C(=O)N2CCC(CC3CC(c4ccccc4)=NO3)(C(=O)NCc3ccc(OC)cc3)CC2)cc(OCC)c1OCC (configuration not stated),-16%,/,18µM*,/,?
COc1cc(OC)c(NC(=O)Cn2nc(Cc3ccncc3)c3ccccc3c2=O)cc1Cl,/,/,/,/,-4%
COc1ccc(-c2cc(C(=O)O)c3cc(C)cc(C)c3n2)c(OC)c1,/,/,/,/,-7%
Cc1cc(C2=NNC(=NCCc3ccccc3)SC2)c(C)n1CC1CCCO1 (configuration not stated),-9%,3%,?,8%[15.4 µM],?
N#C/C(=C/c1ccc(O)c(O)c1)C(=O)NCc1ccc(Cl)cc1,-6%,14%,i,1%,25µM*
C=CCN1C(=O)[C@H]2CCC=C[C@H]2[C@@H]1c1cccc(C)c1,1%,/,i,/,?
CC(=O)Nc1ccc(C=NNc2ccc(S(=O)(=O)Nc3ccccc3C(=O)O)cc2[N+](=O)[O-])cc1,-6%,/,i,-12%,?
Cc1ccc(OCCOC(=O)Cn2cnc3c2c(=O)n(C)c(=O)n3C)cc1,/,/,/,/,3%
CCCn1c(C)cc(-c2csc(N)n2)c1C,-6%,-1%,i,?,35µM*
C#Cc1cccc(NC(=O)c2ccc3c(c2)C(=O)N(Cc2cccnc2)C3=O)c1,40µM*,-4%,i,33%[15.4 µM],1%
Cc1ccc(-c2csc3nc4ccc(C(=O)NCCO)cc4c(=O)n23)cc1,-12%,0%,i,/,-1%
Brc1ccccc1-c1nc(-c2ccccn2)no1,/,/,/,/,14µM*
C=CCn1c(-c2ccc3ncccc3c2)n[nH]c1=S,-7%,0%,i,11%,28µM*
COc1ccc(S(=O)(=O)N2CCN(Cc3cc(OC)c(O)c(OC)c3)CC2)cc1,5%,-3%,i,-6%,0.56µM*
CCOC(=O)N1CCN(CC(=O)Nc2cc(OCC)ccc2OCC)CC1,-13%,14%,i,-23%,1.6µM*
COCCn1c(SCC(=O)Nc2ccc(NC(=O)c3ccco3)c(OC)c2)nc2ccccc2c1=O,7%,0%,i,8%,1%
COc1ccc(CNC(=O)Nc2ccc(F)c(Cl)c2)cn1,/,/,/,/,55%
COC(=O)C1=C(C)N=C2SC=C(CC(=O)NC3CC3)N2C1c1cccc(F)c1 (configuration not stated),/,/,/,/,14%
CCOc1ccc(/C=C/C(=O)c2cc(Br)ccc(=O)c2O)cc1,?,26%,/,-9%,28µM*
CCOC(=O)C(=O)N1CCN(c2nc(C)c3c(c2C#N)CCCC3)CC1,/,/,/,/,5%
CCOC(=O)c1c(-c2ccc(OC)c(OC)c2)csc1NC(=O)C1CCCO1 (configuration not stated),25µM*,-9%,i,-4%[15.4 µM],-10%
Cc1cc(/C=C(/C#N)c2ccccn2)c(C)n1C1CC1,/,/,/,/,11µM*
